Assay outcomes deposited in PubChem BioAssay by National Center for Advancing Translational Sciences (NCATS).
Only some compounds are listed: those with a hit (about 14% of all), similar ones and a draw of the others.
HCV inh = HCV inhibition. Huh7.5.1 HCVcc-Cre infection, luciferase reporter, 44 h. Potency, µM (top dose mostly 41.8 µM), inactives show at the highest dose activity change, negative = inhibition, hits mostly inhibitors. 340,000 compounds, 3.4% hits. AID 651820; also: potency is read from the fitted curve at half-maximal effect
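Cells seeded at 1,000/well and cultured 4 h, then compounds added followed by HCVcc-Cre virus (~0.5 moi). After 44 h further culture, luciferase substrate was added, plates held 15 min at room temperature, and luminescence read for 15 sec.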
Pf growth 48h = inhibits P. falciparum growth in the first generation, 48 h | AID 504832 | Potency, µM (doses to about 28.7 µM), for the others: at the top dose activity change, negative = inhibition, actives largely listed as inhibitors | P. falciparum luciferase growth in erythrocytes, 48 h | 310,000 compounds, 5.9% hits; also: potency is read from the fitted curve at half-maximal effect
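Firefly luciferase activity from engineered P. falciparum reports growth; inhibitors lower the luminescent signal. Cultures contained 2% hematocrit erythrocytes at 0.1% final parasitemia.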
Pf growth 96h = P. falciparum growth inhibition at 96 hours; P. falciparum luciferase reporter growth, 96 h; Potency, µM (titrated, usually from 28.7 µM), for inactives: top-dose activity change, negative = inhibition, usual class: inhibitors; AID 504834; 320,000 compounds, 6.9% hits; also: potency is read from the fitted curve at half-maximal effect
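Delayed-death screen, second-generation endpoint: infected erythrocytes, 2% hematocrit, 0.05% parasitemia final; 96 hours at 37 C, 5% CO2; luciferase detection reagent; luminescence decrease equals reduced growth.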
LASV entry inh = blocks Lassa virus binding to or entry into cells. Lassa virus pseudotype entry inhibition, cell reporter. Potency, µM (top dose mostly 37.9 µM), for inactives: top-dose activity change, negative = inhibition, usual class: inhibitors. 300,000 compounds, 1.2% hits. AID 540256; calls by dose curve; tested in HEK293 cells; also: potency is read from the fitted curve at half-maximal effect; nearly all actives have a fitted effect of over 50% in size
MARV entry inh = inhibitors of Marburg virus binding or cell entry. Marburg virus pseudotyped entry inhibition, cell reporter. Potency, µM (top dose mostly 37.8 µM), without a hit: at the highest dose activity change, negative = inhibition, usual class: inhibitors. 300,000 compounds, 1.8% hits. AID 540276; calls by dose curve; tested in HEK293 cells; also: potency is read from the fitted curve at half-maximal effect
HCMV inh = blocks human cytomegalovirus replication. HFF cells, HCMV-luciferase reporter, 72 h; active compounds read low. activity change, negative = inhibition, % at 57.5 µM. 410,000 compounds, 4.5% hits; in the data active = activity change below about -60%; inconclusive = no clear call, values can overlap the other calls; inactive = above about -39%
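Luciferase read-out from HCMV-luciferase-infected HFFs (MOI 1 PFU/cell) 72 h post infection at 37C; compounds added after 16 h cell attachment; activity normalized between buffer-only basal and Salinomycin (10uM) inhibitor controls.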
Active calls of the source: *; ? = inconclusive; . = not tested or not shown; [ ] = remark or other dose. Unless noted, calls follow the shape of the dose curve; as a rule, active = well fitted inhibition curve with a large enough effect; inconclusive = small, poorly fitted or top-dose-only effect, or another doubt; inactive = no such curve, though single readings can be large or run the other way. % is scaled to controls: 0 for no effect and ±100 for the full control effect.

SMILES	HCV inh	Pf growth 48h	Pf growth 96h	LASV entry inh	MARV entry inh	HCMV inh
CCN(CC(=O)NCc1ccc(F)cc1)CC(=O)NC1CCCC1	0.89µM*	27%	25%	20%	13%[46.1 µM]	-11
O=C(NC1(C(F)(F)F)Oc2ccc(Cl)cc2O1)N1CCC2(CC1)OCCO2 (stereo not drawn)	?	.	1.9µM*	-25%	?	-6
COc1ccc(OC)c(-n2c(SCC(N)=O)nnc2-c2c[nH]c3ccccc23)c1	9%	.	5.2µM*	.	.	-15
COc1ccc(NC(=O)c2ccc(-c3nc(CSc4ccccc4)c(C)o3)cc2)c(OC)c1	.	.	.	2%[46.1 µM]	.	-26
CCOC(=O)C1CCN(C(c2ccc(C)cc2)c2sc3nc(-c4ccco4)nn3c2O)CC1 (stereo not drawn)	.	.	.	15%[46.1 µM]	.	4
C#CCOCCOCCOCCNc1nc(N2CCN(C(=O)[C@H]([C@@H](C)CC)n3cc(CCCCN)nn3)CC2)nc(N2CCN(C(=O)[C@H](CCCCN)n3cc(CCCC)nn3)CC2)n1	25%	?	-27%	.	.	11
COc1cccc(NC(=O)c2ccc3nc(Cc4ccccc4)oc3c2)c1	.	.	.	-16%[46.1 µM]	.	-94*
CCc1cc(=O)oc2c3c(cc(OCC(=O)NCc4ccccn4)c12)OC(C)(C)CC3	?	?	?	.	.	-11
C=C(C)CNC(=S)NNC(=O)CCn1c2ccccc2c2ccccc21	-13%	-22%	?	0%	?	-39
O=C(NC(Cc1c[nH]c2ccccc12)C(=O)O)/C(=C/c1ccc2c(c1)OCO2)NC(=O)c1ccccc1 (stereo not drawn)	18%	-10%	49%	12%[46.1 µM]	1%[46.1 µM]	-18
CNC(=O)c1ccc(NC(=O)Cc2ccc(S(=O)(=O)N3CCOCC3)s2)cc1	9%	-32%	15µM*	5%	5%[46.1 µM]	58
CC(C)C(=O)N1CCC2(CC1)Oc1ccc(Cl)cc1C(=O)C21CC(c2ccc(Cl)cc2)=NO1 (stereo not drawn)	-11%	?	?	.	.	13
N#Cc1ccc(NC(=O)COC(=O)C2Cc3ccccc3CN2C(=O)c2ccccc2)cc1 (stereo not drawn)	10µM*	-5%	-8%	9%	?	-5
CCC(=O)Nc1ccc2nc(SCCOc3ccccc3)sc2c1	.	.	.	-15%[46.1 µM]	?	-63*
CCn1c(COc2ccccc2C)nnc1SCC(=O)N1CCCCC1	5%	?	7.4µM*	-3%	-1%	16
COc1ccc(NC(=O)C2Cc3cccc(OC)c3O/C2=N\O)cc1 (stereo not drawn)	?	-15%	0%	.	.	-29
COc1ccc(OC)c(NC(=O)c2cc3c(s2)-c2ccccc2SC3)c1	.	.	.	12%[46.1 µM]	2%[46.1 µM]	1
CCn1c2ccccc2c2cc(NC(=O)c3cc(OC)c(OC)c(OC)c3)ccc21	?	?	?	?	1.4µM*	-88*
O=C1c2oc3ccccc3c(=O)c2C(c2ccccc2)N1Cc1ccc2c(c1)OCO2 (stereo not drawn)	.	.	.	10%[46.1 µM]	.	13
Cc1ccc(CNC(=O)Cc2csc3ccccc23)cc1	.	.	.	5%[46.1 µM]	?	60
CC1CCN(S(=O)(=O)N2CCC(C(=O)NCc3ccc(F)cc3Cl)CC2)CC1	.	.	.	.	.	-25
Cc1cc(N2CCC(C)CC2)nc2ccc(NC(=O)/C=C/c3cccc(Cl)c3)cc12	.	.	.	15%[46.1 µM]	29%[46.1 µM]	-29
CCN(Cc1nc2cc(Cl)ccc2c(=O)[nH]1)C(=O)c1cc2c(s1)CCCCC2	-13%	33%	27%	-10%	?	59
COC(=O)/C=C1/OC(c2ccccc2)=CC1=O	.	.	.	.	8%	.
CCn1cnc2c([N+](=O)[O-])c(NS(=O)(=O)c3ccc(C)cc3)ccc21	13%	9%	?	.	.	-10
SMILES	HCV inh	Pf growth 48h	Pf growth 96h	LASV entry inh	MARV entry inh	HCMV inh
CC(C)CN(C(=O)COC(=O)C12CC3CC(CC(Cl)(C3)C1)C2)c1c(N)n(Cc2ccccc2)c(=O)[nH]c1=O	-9%	4.7µM*	?	?	-22%	1
CCN1CCN(C(=O)c2ccc(OC3CCN(CCc4ccccc4)CC3)cc2)[C@@H](C)C1=O	0%	?	3.7µM*	6%	-17%	-35
COc1ccccc1N1CCN(c2ccc(-c3ccccc3)nn2)CC1	?	-65%	3%[5.75 µM]	3.5µM*	1.6µM*	-96*
Cc1ccc(C2=CC(=O)CC(C)(C)C2=O)cc1	.	.	.	.	.	-18
CC1(C)N=C(N)N=C(N)N1CCCCc1ccccc1	?	.	.	?	?	-98*
CCOC(=O)c1c(NC(=O)COC(=O)c2ccc(NC(=O)CC#N)cc2)sc(C(=O)NC)c1C	?	13µM*	-26%	.	.	0
COc1ccc(CN2C(=O)C(CC(=O)NCc3ccco3)CC(C(=O)N3CCOCC3)=C2C)cc1 (stereo not drawn)	.	.	.	.	.	0
Brc1ccc([C@H]2CN3CCSC3=N2)cc1	?	.	.	-25%	?	107
Cc1ccc2occ(CC(=O)N(Cc3ccc(Cl)cc3)Cc3ccco3)c2c1	.	.	.	-6%[46.1 µM]	-4%[46.1 µM]	41
COc1ccc2c(=O)c3c(=O)n(Cc4ccco4)c(-c4cc(OC)c(OC)c(OC)c4)nc3oc2c1	-9%	1.9µM*	1.7µM*	3%	13%	57
CCN(CC)S(=O)(=O)c1ccc(N2CCN(C)CC2)c(NC(=O)CSCC(=O)Nc2cccc(C)c2)c1	-4%	17µM*	?	10%	?	1
Cn1nc(CC(=O)Nc2ccc(N3CCN(C(=O)OC(C)(C)C)CC3)cc2)c2ccccc2c1=O	?	?	19%	0%	21%	-79*
Cc1c(Br)cccc1NC(=O)C1(C)CCN1C(C)C (stereo not drawn)	.	.	.	.	.	-80*
Cc1ccc(Nc2nc(N)c([N+](=O)[O-])c(NCc3ccco3)n2)cc1	?	0%	12µM*	2%	?	35
CC(=O)c1cccc(NC(=O)c2c(F)c(F)c(F)c(F)c2F)c1	?	?	.	2%	-14%	-12
CCCCC(=O)N(C)c1c(C)nc2ccc(C(=O)N3CCNC(=O)C3)cn12	.	.	.	.	.	-11
OC(CNCC1CCCO1)Cn1c2ccccc2c2ccccc21 (stereo not drawn)	?	4.7µM*	?	-10%	?	35
CC(C)c1ccccc1NC(=O)Nc1nnc([C@@H]2C[C@H](O)[C@@H](CO)O2)s1	.	.	.	.	.	-15
COc1ccccc1-c1c(C)nn2c(N3CCN(c4ccc(Cl)cc4)CC3)cc(C)nc12	.	.	.	-2%[46.1 µM]	.	-14
CC(C)[C@H](NC(=O)c1ccc(C(C)(C)C)cc1)C(=O)N1CCN(Cc2ccc3c(c2)OCO3)CC1	11µM*	.	.	?	?	?
Cc1ccccc1CNc1ncnc2c1ncn2C1OC(CO)C(O)C1O (stereo not drawn)	.	-5%	-13%	16%	?	.
